Measured values as given in the supplement of paper PMC8047044.
“And” between values parts separate entries of the source, which are not always exact repeats. Equal entries are not always repeated.

What was measured:
[1] = test system: Neuro-2a; experiment: neurite formation score, plate-normalized to DMSO control mean 5.04 (score (0-8 scale)); higher = more or longer neurites; conditions: 1 µM
Procedure: (§1)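 Neuro-2a mouse neuroblastoma cells in PLL-coated 96-well plates were pre-treated for 1 h in DMEM(+) with each kinase inhibitor at 1 µM, then switched to serum-free DMEM(-) with inhibitor to induce neurite outgrowth and fixed about 2-3 h later. Three blinded observers scored neurite formation from 0 (no neurites) to 8 (long neurites on almost all cells).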

[2] = test system: Neuro-2a; experiment: as above; conditions: 0.1 µM
Procedure: as §1, with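 “at 0.1” for “at 1”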

| Compound | neurite formation score [1] | neurite formation score [2] |
| --- | --- | --- |
| CN1CCN(c2nc(C3=C(c4c[nH]c5ccccc45)C(=O)NC3=O)c3ccccc3n2)CC1 [Sotrastaurin (AEB071)] | 5.96 | 4.92 |
| Cc1cc(N2CCOCC2)cc2[nH]c(-c3c(NC[C@@H](O)c4cccc(Cl)c4)cc[nH]c3=O)nc12 | 3.57 | 4.71 |
| COc1cc(Nc2nc3ccccc3nc2NS(=O)(=O)c2ccc(NC(=O)c3ccc(C)c(OC)c3)cc2)cc(OC)c1 | 4.57 | 4.21 |
| CN1CCC(COc2cnc(-c3cccc(Cn4nc(-c5cccc(C#N)c5)ccc4=O)c3)nc2)CC1 | 3.69 | 4.92 |
| Cc1ccc2nc(NCCN)c3ncc(C)n3c2c1 | 4.47 and 4.14 | 4.09 and 3.42 |
| C=CC(=O)Nc1ccc(CN2C(=O)N(c3cc(OC)cc(OC)c3)Cc3cnc(Nc4ccc(N5CCN(C)CC5)cc4)nc32)cc1 | 4.63 | 4.25 |
| Cc1cc(Nc2cc(N3CCN(C)CC3)nc(/C=C/c3ccccc3)n2)n[nH]1 | 3.02 | 3.92 |
| c1cn2cc(-c3ccc4cn[nH]c4c3)nc(Nc3ccc(N4CCOCC4)cc3)c2n1 | 4.54 | 5.08 |
| C[C@@H](Oc1cc(-n2cnc3ccc(CN4CCN(C)CC4)cc32)sc1C(N)=O)c1ccccc1C(F)(F)F | 4.29 | 3.58 |
| COc1ccc(S(=O)(=O)N(CCO)c2ccccc2CN(C)C/C=C/c2ccc(Cl)cc2)cc1 [KN-93 Phosphate] | 4.21 | 4.42 |
| CCN(CC)CCCC(C)Nc1nc(C)cc(Nc2ccc3nc(C)cc(N)c3c2)n1 (configuration not stated) | – | 5.38 |
| O=C(O)c1ccc(-c2c[nH]c3ncc(-c4ccccc4)cc23)cc1C1CCCC1 | – | 3.92 |
| COc1cc2c(N3CCN(C(=O)Nc4ccc(OC(C)C)cc4)CC3)ncnc2cc1OCCCN1CCCCC1 [Tandutinib (MLN518)] | – | 4.58 |
| Cc1cc(Nc2cc(CN3CCOCC3)c3nc(C)c(Cc4ccc(Cl)cc4F)n3n2)n[nH]1 | – | 5.25 |
| Nc1nc(Nc2ccc(S(N)(=O)=O)cc2)nn1C(=O)c1c(F)cccc1F | 5.02 | 5.58 |
| COc1cc2ncnc(Nc3ccc(O)cc3)c2cc1OC | 5.02 | 4.25 |
| Cc1cnc(NC(=O)Nc2cc(Br)c(C)cc2OC[C@@H]2CNCCO2)cn1 | – | 4.58 |
| CC(C)c1cc(CNc2nc(Nc3cc(C4CC4)[nH]n3)cc(N3CCN(C)CC3)n2)on1 | 0.692 | 4.92 |
| COc1cc(Nc2ncc3c(n2)-c2ccc(Cl)cc2C(c2c(F)cccc2OC)=NC3)ccc1C(=O)O [MLN8237 (Alisertib)] | 4.36 | 4.58 |
| N#CC(=C(/N)Sc1ccccc1N)/C(C#N)=C(\N)Sc1ccccc1N | – | 5.71 |
| CCNC(=O)Nc1ccc(-c2nc3c(c(N4CCOC[C@@H]4C)n2)CCN(C2COC2)C3)cc1 | 4.24 | 3.71 |
| Cn1cc(-c2ccc3nnc(Sc4ccc5ncccc5c4)n3n2)cn1 | 4.24 | 5.04 |
| Cc1ccc(-c2nn(C(C)(C)C)c3ncnc(N)c23)cc1 | – | 3.54 |
| CCNc1nc(Nc2cc(F)c(C(=O)N3CCOCC3)cc2OC)ncc1C(F)(F)F | 3.21 | 3.75 |
| CCN1CCN(c2ccc(Nc3cc(N(C)C(=O)Nc4c(Cl)c(OC)cc(OC)c4Cl)ncn3)cc2)CC1 | – | 4.09 |
